These results are taken from PubChem BioAssay (EPA / NIEHS).

Each structure is given as a SMILES string. Results filed as inconclusive are left out. The source made the active and inactive calls. Rule for the calls: active = hit-call score of the fitted dose curve at least 0.9, where 1 is the maximum; inconclusive = response in the unintended direction; inactive = score below 0.9.

A word on the AC50: it is the concentration giving half of the maximal activity seen.

In this experiment the test system is guinea pig Atrionatriuretic Peptide Receptor A (ANPA), gene 100135578. The experiment can be described thus: NVS_GPCR_gANPA: NovaScreen (NVS) G Protein-Coupled Receptor Assay for guinea pig Atrionatriuretic Peptide Receptor A (ANPA) (AID 2283291). As for the experimental part:
NVS_GPCR_gANPA is a biochemical, single-readout assay that uses extracted gene-proteins from Guinea pig cerebellar membranes in a tissue-based cell-free assay. Measurements were taken 1 hour after chemical dosing in a 96-well plate.NVS_GPCR_gANPA is one of one assay component(s) measured or calculated from the NVS_GPCR_gANPA assay. It is designed to make measurements of radioligand binding, a form of binding reporter, as detected with scintillation counting signals by Filter-based radiodetection technology.Data from the assay component NVS_GPCR_gANPA was analyzed into 1 assay endpoint. This assay endpoint, NVS_GPCR_gANPA, was analyzed in the positive analysis fitting direction relative to DMSO as the negative control and baseline of activity. Using a type of binding reporter, loss-of-signal activity can be used to understand changes in the binding as they relate to the gene Nppa. Furthermore, this assay endpoint can be referred to as a primary readout, because the performed assay has only produced 1 assay endpoint. To generalize the intended target to other relatable targets, this assay endpoint is annotated to the lyase intended target family, where the subfamily is guanylyl cyclase.
Binding assays used specific radioligands (tritiated, iodinated) with non-radioactive competitive displacement ligands in agonist or antagonist protocols (as indicated) and various reference compounds and inhibitors to titrate specific binding to receptors and transporters. Most enzyme assays (CYPs, kinases, phosphatases, proteases, HDACs) used recombinant protein and specific substrates (fluorescence mostly, some colorimetric and radioactive) and inhibitors, followed by a biochemical separation of substrate and product. All assays for the biochemical HTS were initially run in duplicate at a single concentration (10 uM for CYP450 assays and 25 uM for all others). Assay-chemical combinations meeting a pre-defined threshold (e.g., 30% inhibition and other criteria defined below) were then run in singleton concentration-response format with maximum concentration of 20 uM for CYPs and 50 uM for all others. Each assay was run with positive and negative controls, and concurrent controls on every plate. The follow-up (secondary) screen tested active chemical-pairs in concentration series, as well as a few additional assays not tested in the primary screen, some selected negative inactives, and several cases re-run in the concentration series for confirmatory purposes.
As for `Clc1cc(Cl)c(Cl)cc1Cl`, the compound was classed as inactive.

Turning to `CC(=O)c1ccccc1`, the compound was classed as inactive.

In the case of `Oc1ccc2c(c1)OC[C@@H](N1CCC(O)(c3ccc(F)cc3)CC1)[C@H]2O`, the outcome was inactive.

`CCc1cccc(CC)c1N`: the result was inactive.

As to `O=C(OCCCCCCOC(=O)c1ccccc1)c1ccccc1`, the result was inactive.

Turning to `Cc1nccn1-c1ccc(Sc2cccc(C3(C(N)=O)CCOCC3)c2)cc1`, the result was inactive.

In the case of `CC(C)(c1cc(Br)c(O)c(Br)c1)c1cc(Br)c(O)c(Br)c1`, the compound was classed as inactive.

`CC(C)(C)c1ccccc1`: the call was inactive.

In the case of `CCCCCCCCCC`, the result was inactive.

For the compound `CCCCCCCCCCCCCCCCO`, the compound was called inactive.

Regarding `CN(C[C@@H](CC[N+]12CCC(C3CCCCC3)(CC1)CC2)c1ccc(Cl)c(Cl)c1)C(=O)c1cc(C(F)(F)F)cc(C(F)(F)F)c1`, the AC50 was 42.3 µM (active).

Consider `Cc1cc(C)c(O)c(C)c1`, for which the outcome was inactive.

For the compound `COCc1nnc(-c2ccc[n+]([O-])c2)n1-c1c(Cl)c(Cl)cc2[nH]c(=O)c(=O)[nH]c12`, the result was inactive.

As for `COCC(C)O` (stereo not given), the compound was called inactive.

As for `CCCCCCC(C)OC(=O)COc1nc(F)c(Cl)c(N)c1Cl` (stereo not given), the call was inactive.
